Compounds with a hit are over-represented: about 5.8% of the library has one in this group of screens.
HEK293 cAMP cs = raises cAMP in parental HEK293 cells, TSHR agonist counter-screen | parental HEK293 CNG cAMP sensor, membrane potential fluorescence | AID 938 | Potency, µM (highest dose often 57.1 µM), for the others: at the highest dose activation, usual class: activators | hit rate 2.5% among 73,000; further: % of control where 0% means no effect; nearly all actives have a fitted effect of over 55% in size
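Parental HEK 293 cells stably expressing a modified CNG channel (no TSHR) report cAMP rise as membrane depolarization. Membrane potential dye with 100 uM RO 20-1724 was loaded for 60 min at room temperature, then compound added for 30 min; fluorescence read at 590 nm.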
Bst PK mod = alters activity of Bacillus stearothermophilus pyruvate kinase; Potency, µM; purified pyruvate kinase, luminescence ATP production; ribose 5-phosphate activator present at AC10; hit rate 1.2% among 51,000; in the data active means potency below about 11 µM; inconclusive means mostly about 12 µM to 25 µM;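 the screen sought inhibitors and activators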;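 further: scaled between full activation by ribose 5 phosphate and full inhibition by luteolin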
TSHR agonist = activates the human thyroid stimulating hormone receptor. hit rate 0.48% among 73,000. P16473. Potency, µM (titrated, usually from 57.1 µM), without a hit: at the highest dose activation, most hits filed as activators. HEK293-CNG-TSHR cells (CNG channel as cAMP sensor), membrane potential dye, cAMP; active means well fitted activation curve with a large enough effect in the main read-out, with a control signal flat, not every such curve was filed as active; inconclusive means small, poorly fitted or top-dose-only effect, or a change in a side signal; inactive means no such curve, though single readings can be large or run the other way; % of control where 0% means no effect;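 further: the control signal comes from parental cells without the receptor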
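HEK 293 cells stably expressing TSHR and a cAMP-gated CNG channel; parental CNG-only cells as counterscreen. Cells preloaded 60 min with membrane potential dye plus 100 uM RO 20-1724, then compound 30 min; fluorescence read at 590 nm.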
Luciferase inh = firefly luciferase inhibition; hit rate 2.2% among 72,000; P08659; purified firefly luciferase, luminescence, 8 min; Potency, µM (titrated, usually from 57.1 µM), inactives show top-dose activity change, negative = inhibition, hits mostly inhibitors; further: on the % scale 0 is the no-effect control and ±100 the full control effect; nearly all actives have a fitted effect of over 40% in size
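Inhibition of light generation by firefly luciferase from ATP and luciferin was profiled with concentration-response curves per sample, ATP held at 10 uM within the enzyme's linear range. Plates were read by luminescence after an 8-minute ambient incubation.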
GBA activity = human lysosomal glucosylceramidase modulation; P04062; purified enzyme, resorufin glucoside fluorescence (screen aimed at inhibitors), 20 min; Potency, µM; hit rate 1.1% among 48,000; AID 360; in the data active means potency below about 15 µM; inconclusive means mostly about 16 µM to 33 µM;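 further: the screen sought inhibitors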
Target sequence (P04062 whole entry, looked up): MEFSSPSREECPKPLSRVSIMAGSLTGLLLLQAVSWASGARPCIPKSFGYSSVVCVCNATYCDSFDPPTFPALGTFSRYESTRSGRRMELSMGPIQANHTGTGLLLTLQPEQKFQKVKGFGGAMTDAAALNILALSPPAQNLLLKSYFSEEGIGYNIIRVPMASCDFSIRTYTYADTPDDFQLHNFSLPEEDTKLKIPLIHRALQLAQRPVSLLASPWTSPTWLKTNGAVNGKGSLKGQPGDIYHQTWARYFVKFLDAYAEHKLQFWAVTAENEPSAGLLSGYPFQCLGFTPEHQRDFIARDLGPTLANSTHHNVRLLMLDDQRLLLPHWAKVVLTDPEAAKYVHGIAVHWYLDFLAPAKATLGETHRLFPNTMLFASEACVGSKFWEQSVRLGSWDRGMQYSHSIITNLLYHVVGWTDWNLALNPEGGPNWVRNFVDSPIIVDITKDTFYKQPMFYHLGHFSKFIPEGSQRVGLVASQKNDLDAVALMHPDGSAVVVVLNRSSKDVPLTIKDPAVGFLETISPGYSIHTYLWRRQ
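Compounds titrated against 0.2 nM normal enzyme, 30 uM resorufin beta-D-glucopyranoside substrate, citrate/phosphate buffer with taurocholate and tween-20, pH 5.9. Reaction ran 20 min at room temperature; fluorescence (Ex 548/Em 600) gave AC50.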
Numbers without * were called inactive; i = inactive; ? = inconclusive; nt = no result given; [ ] = another dose, or the depositor's remark. Unless noted, the call rests on the fitted dose curve; in most records, active means well fitted curve in the direction sought with a large enough effect; inconclusive means small, poorly fitted or top-dose-only effect, or another doubt; inactive means no such curve, though single readings can be large; an effect the other way counts as inactive or inconclusive. Potency means the concentration at half of the fitted maximal effect.

SMILES	HEK293 cAMP cs	Bst PK mod	TSHR agonist	Luciferase inh	GBA activity
COc1cccc(Nc2ncc3nc(-c4ccc(Cl)cc4)c(=O)n(C4CC4)c3n2)c1	-10%	nt	-3%	1%[11.4 µM]	nt
C=C/C(C)=C/[C@]1(C)SC(=O)C(C)=C1O	5%	nt	5%	3%	nt
COc1ccc2c(c1)C1(Nc3ccccc3-c3nc4ccccc4n31)C(=O)N2 (stereo not given)	?	>57	?	-3%	>77
Clc1ccc([C@H](Cn2ccnc2)OCc2c(Cl)cccc2Cl)c(Cl)c1	?	nt	?	1%[25.5 µM]	nt
Nc1ccc2c(c1)CCC2=O	-2%	i	8%[11.4 µM]	13µM*	>77
CCOCCn1c(-c2ccc(OC)cc2)nc2ccccc21	12%	nt	1%[11.4 µM]	-27%	nt
O=C(Nc1cccnc1)c1cc(-c2cccs2)on1	-1%	>57	-3%	-16%	>77
c1ccc2c(c1)Cn1nnnc1-2	3%	>57	2%	2%	>77
CCOC(=O)C1CCN(c2ncnc3c2oc2ccccc23)CC1	25µM*	i	?	-2%	nt
COC(=O)[C@@H]1C[C@H]1[C@@H](NC(=O)Oc1ccc(F)cc1)c1ccccc1	10µM*	nt	?	nt	nt
O=C(NCc1nc2ccccc2[nH]1)[C@H]1C[C@@H]1[C@H](NP(=O)(c1ccccc1)c1ccccc1)c1ccccc1	13µM*	nt	?	nt	nt
CCOC(=O)C1C(=O)NC(N2CCCCC2)=NC1c1ccccc1 (stereo not given)	2%	>57	9%	3%	>77
COc1ccc2nc(C)cc(SCC(=O)O)c2c1	3%	>57	-3%	-2%	>77
O=C(O)CCCc1ccc2ccccc2c1	23%[11.4 µM]	nt	8%[11.4 µM]	1%[11.4 µM]	nt
Cc1ccc(OCC(=O)Nc2cccc(-c3nnc(-c4ccccc4)o3)c2)cc1	?	>57	?	-19%	8.6*
O=C(O)CCc1c2ccc(=O)c(O)c-2oc2c(O)c(O)ccc12	2%[11.4 µM]	nt	-4%[11.4 µM]	-4%[11.4 µM]	nt
OCC1OC(c2ccccc2)C=CC1Oc1cc(Cl)cc(Cl)c1 (stereo not given)	2%[11.4 µM]	nt	-5%[11.4 µM]	nt	nt
Cc1cc(C)c(C)c(S(=O)(=O)NCc2ccco2)c1C	?	11*	?	0%	>77
COc1ccc(NC(=O)C=C(C)C)cc1Cl	0%	nt	8%	20µM*	>77
COc1ccc(N2CCN(Cc3nc(N)nc(Nc4ccc(C)c(Cl)c4)n3)CC2)cc1	-17%	>57	-32%	1%	4*
Cc1cc(S(=O)(=O)N(C)CCc2ccccc2)ccc1-n1cnnn1	-2%	>57	-4%	3%	nt
COC(=O)[C@H]1C[C@@H]1[C@H](NC(=O)OCc1ccccc1)c1ccccc1	21%	nt	nt	nt	nt
C=CCOC(=O)C1=C(C)NC(SC)=C(C#N)C1c1ccc(OCC)cc1 (stereo not given)	15%	>57	0.5µM*	0%	?
Cc1ccc(Nc2nc(N)nc(CSc3nccn3C)n2)cc1	0%	nt	-2%	20µM*	>77
CCNc1ncc2nc(-c3ccc(OC)cc3)c(=O)n(Cc3cccs3)c2n1	11%	nt	1%	0%[11.4 µM]	nt
SMILES	HEK293 cAMP cs	Bst PK mod	TSHR agonist	Luciferase inh	GBA activity
COCCNC(=O)c1noc2c1CCc1cc(OC)ccc1-2	10%	nt	0%	13µM*	>77
CCC(C)N(C(=O)Cn1nnc2ccccc21)C(C(=O)NCc1ccco1)c1cccc(OC)c1 (stereo not given)	16µM*	>57	?	3%	i
CCSc1nnc(-c2cccc(S(=O)(=O)N(CC)CC)c2)n1Cc1ccccc1	16µM*	>57	?	3%	>77
CCC(C)(C)C(=O)O[C@@H]1C[C@@H](C)C=C2C=C[C@H](C)[C@H](CC[C@@H]3C[C@@H](O)CC(=O)O3)[C@H]21	21%	nt	nt	2%	nt
O=C1c2ccccc2C(Cc2ccnc(F)c2)(Cc2ccnc(F)c2)c2ccccc21	0.25µM*	nt	?	nt	nt
O=c1cnc2cnc(Oc3ccccc3)nc2n1CCc1ccccc1	1.6µM*	nt	?	1%[11.4 µM]	nt
O=C(Oc1cccc(-n2cnnn2)c1)c1sc2ccccc2c1Cl	13%	>57	-5%	1%	>77
CCn1c(=N)n(CCOc2ccc(OC)cc2)c2ccccc21	15%	>57	8%	3%	6.9*
O=C(/C=C\Nc1cccc(F)c1)c1ccc2c(c1)OCO2	24%[11.4 µM]	nt	27%[11.4 µM]	0.4µM*	nt
c1ccc(-c2ccc(-c3nc(-c4ccncc4)no3)cc2)cc1	3%	nt	-7%	3.2µM*	nt
O=c1cnc2cncnc2n1Cc1ccccc1	16%	nt	25µM*	2%[11.4 µM]	nt
COCCOC(=O)C1=C(C)NC2=C(C(=O)CC(C)(C)C2)C1c1cccnc1 (stereo not given)	9%	>57	-1%	2%	>77
CC(C)[C@@H](CC(=O)N[C@@H]1CCCC[C@H]1C(=O)N[C@H](CC(=O)N[C@@H](CCC(=O)O)CC(=O)O)Cc1ccccc1)NC(=O)C[C@H](Cc1ccccc1)NC(=O)[C@@H]1CCCC[C@H]1N	-1%	nt	2%	nt	nt

From PubChem
